# PKM2 act – activators of human pyruvate kinase M2. P14618. Potency, µM (top dose mostly 57.5 µM), for the others: top-dose activation, usual class: activators. purified PKM2, Kinase-Glo ATP luminescence, activation; response scale: 0% is enzyme alone, no compound. AID 1631. 260,000 tested, 0.34% active; note: potency is the fitted concentration of half-maximal effect; nearly all actives have a fitted effect of over 55% in size
# Target sequence (P14618 whole entry, looked up): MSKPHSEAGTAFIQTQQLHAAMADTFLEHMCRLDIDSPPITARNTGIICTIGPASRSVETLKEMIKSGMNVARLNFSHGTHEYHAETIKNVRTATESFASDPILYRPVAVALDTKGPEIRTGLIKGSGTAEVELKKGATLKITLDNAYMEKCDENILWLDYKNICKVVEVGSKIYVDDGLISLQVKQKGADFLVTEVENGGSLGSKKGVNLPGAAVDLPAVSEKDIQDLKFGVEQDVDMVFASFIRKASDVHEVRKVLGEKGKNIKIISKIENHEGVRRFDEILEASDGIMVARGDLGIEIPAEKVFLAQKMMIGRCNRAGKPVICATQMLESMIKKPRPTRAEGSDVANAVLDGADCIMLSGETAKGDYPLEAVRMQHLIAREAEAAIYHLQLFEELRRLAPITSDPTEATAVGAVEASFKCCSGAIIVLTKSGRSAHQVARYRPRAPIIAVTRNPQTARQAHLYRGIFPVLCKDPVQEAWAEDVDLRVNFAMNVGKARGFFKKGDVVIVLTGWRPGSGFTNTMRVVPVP
#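 Purified hPK-M2 (>95% pure) converted ADP (0.1 mM final) to ATP with 0.5 mM PEP in 50 mM imidazole pH7.2, KCl, MgCl2, Tween 20, BSA; 1 h at room temperature. ATP detected by Kinase-Glo luminescence.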
# RORg inh – inhibitors of mouse ROR gamma transcriptional activity; P51450; Drosophila S2 Gal4-RORgamma UAS-luciferase reporter, 20 h; Potency, µM (doses to about 53.6 µM), for the others: top-dose activity change, negative = inhibition, usual class: inhibitors; 310,000 tested, 5.4% active; note: potency is the fitted concentration of half-maximal effect; nearly all actives have a fitted effect of over 60% in size
#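 Compounds are pin-transferred onto Drosophila Schneider cells expressing a copper-inducible Gal4–ROR gamma transactivation domain fusion. After 1 hr, copper sulfate is added to 700 uM final; luciferase is read 20 hr later.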
# Six1-Eya2 blk – blocks human Six1 binding to Eya2; AlphaScreen GST-Six1/His-Eya2 binding, biochemical; active compounds read low; activity change, % (concentration not given with the values); 360,000 tested, 0.56% active; in the data active = activity change below about -65%; inconclusive = mostly about -30% to -63%
#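 GST-Six1 + His-Eya2 (5X stock: 250/500 nM); Tris pH 8.0, 300 mM NaCl, 0.05% BSA, 0.02% Tween 20; GSH donor/Ni acceptor beads; 1 h 37 °C dark; AlphaScreen readout.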
# CtBP-E1A inh – blocks the CtBP interaction with E1A; AlphaScreen GST-E1A/His-CtBP binding, 1536-well; active compounds read low; activity change, % (no concentration beside the values); 340,000 tested, 0.49% active; in the data active = activity change below about -65%; inconclusive = mostly about -30% to -63%
#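 In 5 uL wells, 23 nL compound meets equimolar GST-E1A and His-CtBP (5X stock 125 nM each) for 2 h, 37 °C. Beads (5X, 50 ug/mL) then 1 h, 37 °C, dark.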
# Gal4-VP16 FLuc – inhibits Gal4-VP16 luciferase reporter, ROR gamma counter-screen; Drosophila S2 Gal4-VP16 UAS-luciferase, luminescence, 20 h; Potency, µM (top dose mostly 53.6 µM), for inactives: at the top dose activity, negative = inhibition, actives largely listed as inhibitors; 310,000 tested, 3.5% active;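 note: Gal4-VP16 expression switched on by copper sulfate through the metallothionein promoter; potency is the fitted concentration of half-maximal effect; nearly all actives have a fitted effect of over 50% in size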
# Starred values were filed as active, the others as inactive; ? = inconclusive; nt = no result shown; [ ] = remark or other dose. An excerpt weighted towards active compounds, which were near 5.6% of everything screened. Unless noted, calls come from the whole dose curve; as a rule, active = well fitted curve in the direction sought with a large enough effect; inconclusive = small, poorly fitted or top-dose-only effect, or another doubt; inactive = no such curve, though single readings can be large; an effect the other way counts as inactive or inconclusive. % is set by controls: 0 for no effect and ±100 for the full control effect.
SMILES,PKM2 act,RORg inh,Six1-Eya2 blk,CtBP-E1A inh,Gal4-VP16 FLuc
CC(C)OC(=O)C1=C(N)N2C(=O)CSC2=C(C(=O)OC(C)C)C1,-0.3%,10µM*,4.1,0.3,-5.1%
N#Cc1ccccc1OCC(=O)Nc1ccccc1C(=O)NC1CC1,nt,nt,-3.2,10.1,nt
OC[C@@H]1CN(Cc2cccs2)C[C@H](n2cnc3c(NCc4ccco4)ncnc32)O1,nt,nt,-5.5,-1.1,nt
CC1(C)CC(=O)c2cc(C(=O)O)c(=O)n(-c3ccccc3)c2C1,-3.1%,8.7%,-86.8*,-0.5,11.0%
O=C(CN1CCN(C(=O)N2CCOCC2)CC1)Nc1cc(Cl)ccc1Cl,-0.4%,-5.1%,1.2,-1.4,-6.7%
O=C(N/N=C/c1sc(N2CCCCC2)nc1-c1cccs1)C1CC1,-1.1%,7.08µM*,-0.9,2.0,?
CC(C)(C)c1cc[n+](/C(C(=S)Nc2ccccc2F)=C(/[O-])c2ccc3c(c2)OCCO3)cc1,-8.5%,10µM*,1.6,5.6,-9.9%
COc1ccc(OC(=O)N2C/C(=C/c3ccccc3)C(=O)/C(=C\c3ccccc3)C2)cc1,nt,nt,-1.9,20.7,nt
N#C/C(=C\c1ccco1)Sc1nc2ccccc2s1,25.9%,-10.1%,2.5,11.0,12.6µM*
O=C(NNC(=O)c1ccccc1[N+](=O)[O-])c1ccccn1,-24.9%,-39.9%,-77.2*,1.6,2.2%
COc1ccc(C2=NCCc3cc(OC)c(OC)cc32)cc1OC,0.6%,-7.0%,-7.4,4.4,6.31µM*
COc1cc(/C=C2/CC/C(=C/c3ccc(O)c(OC)c3)C2=O)ccc1O,11.0%,-41.2%,-5.6,-3.1,?
Cc1ccc(-c2csc(NC(=O)CSC3=NCCS3)n2)cc1,0.7%,-39.8%,-5.3,-2.5,12.6µM*
O=C(c1ccccc1)N1CCN(S(=O)(=O)c2cccs2)CC1,4.6%,5.3%,-13.8,-2.5,0.1%
Cc1cccc(CNc2ncncc2-c2ccc(C(=O)N(C)C)cc2)c1,nt,-15.5%,nt,nt,-2.2%
COc1ccc(C(=O)NNC2=Nc3cccc4cccc2c34)cc1,1.2%,0.562µM*,-0.7,-4.1,?
NC(=O)C1CCN(C(=O)CC(c2ccccc2)c2ccccc2)CC1,2.7%[11.5 µM],0.3%,0.3,-2.9,5.9%
COCC(=O)N1CCC(Oc2ccc(C(=O)NCCc3ncccc3C)cc2)CC1,1.0%[0.46 µM],0.0%,22.3,7.2,-15.1%
CC(C)C(=O)NC(=S)N1CCc2ccccc21,-4.9%,8.91µM*,-0.2,-2.1,?
Cc1ccccc1Nc1oc(-c2ccccc2)nc1-c1cccc2ccccc12,nt,4.1%,nt,nt,2.4%
O=C1c2ccccc2C(=O)c2c1cccc2N1CCOCC1,3.5%,-33.2%,-77.9*,-72.4*,2.6%
Fc1ccc(CNC(=S)Nc2ccccc2Cl)cc1,7.2%,11.2µM*,-1.4,2.0,?
Cc1cccc(C(=O)Nc2cccc(C(=O)N/N=C/c3ccccn3)c2)c1,nt,1.0%,?,nt,5.2%
O=C(NNc1nc2cc3c(cc2s1)OCO3)c1ccc(F)cc1,-21.6%,1.26µM*,0.3,-14.9,?
NNC(=S)NC1CCCCC1,-1.1%,2.82µM*,-0.1,2.5,7.08µM*
SMILES,PKM2 act,RORg inh,Six1-Eya2 blk,CtBP-E1A inh,Gal4-VP16 FLuc
Cc1cccc(-n2nc(C(=O)c3ccco3)cc(-c3nc4ccccc4[nH]3)c2=N)c1,3.2%,2.51µM*,-1.7,nt,5.01µM*
CN(C)C(=S)NC(=O)c1cccc(Cl)c1,?,0.562µM*,6.2,-0.3,2µM*
COc1ccc2cc(C(=O)C3CCCN(Cc4cccc(C)n4)C3)ccc2c1 (stereo unspecified),?,2µM*,-2.9,-1.9,12.6µM*
CCCN(CCC)CCNC(=O)c1cc2c(=O)n(C)c3ccccc3c2n1C,1.1%,-18.6%,-2.1,-8.8,-1.3%
CCOC(=O)c1nc(Nc2ccc(C(=O)O)cc2)c2ccccc2n1,3.2%,-15.9%,?,?,-0.8%
CNC(=S)NNc1nncc2ccccc12,2.6%,5.01µM*,15.2,6.1,4.47µM*
CCc1cccc(NS(=O)(=O)c2ccc3c(c2)oc(=O)n3C)c1,3.16µM*,36.5%,11.0,-3.4,-19.8%

# Source: PubChem BioAssay
